# Source: PubChem BioAssay (National Center for Advancing Translational Sciences (NCATS))
# In the library only some 21% were active in any assay of this set; here they are far more common.
# Pf growth 96h: inhibits malaria parasite growth, 96 h; P. falciparum luciferase reporter growth, 96 h; Potency, µM (doses to about 28.7 µM), inactives show top-dose activity change, negative = inhibition, actives largely listed as inhibitors; 6.9% of 320,000 active; AID 504834; active means well fitted inhibition curve with a large enough effect; inconclusive means small, poorly fitted or top-dose-only effect, or another doubt; inactive means no such curve, though single readings can be large or run the other way; further: potency means the concentration at half of the fitted maximal effect; on the % scale 0 is the no-effect control and ±100 the full control effect
#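 Erythrocytes infected with luciferase-expressing P. falciparum were dispensed at 2% hematocrit and 0.05% parasitemia (final), then incubated with compounds 96 hours at 37 C in 5% CO2. Luminescence after detection reagent addition reported growth.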
# Shiga inhibitor: inhibitors of Shiga toxin in Vero cells; 9.2% of 290,000 active; Vero cells, Shiga toxin protein synthesis inhibition reporter; AID 2315; inhibition, % at 38.7 µM; in the data active means inhibition mostly above about 28%, no sharp cut-off; inactive means mostly below about 43%; further: 0% is about no effect
# SARS PLpro yeast: blocks SARS-CoV papain-like protease in a yeast assay; S. cerevisiae expressing SARS-CoV PLpro, growth rescue; Potency, µM (highest dose often 32.9 µM), for the others: at the highest dose activity, positive = growth rescue, most hits filed as activators; 0.19% of 330,000 active; further: potency means the concentration at half of the fitted maximal effect; 0% is about no effect; nearly all actives have a fitted effect of over 55% in size
# CHX counter: affects cycloheximide protein synthesis inhibition readout, counter-screen; 12% of 300,000 active; cell reporter, cycloheximide protein synthesis inhibition counterscreen; AID 2314; max response, %; in the data active means max response mostly above about 13%, no sharp cut-off; inactive means mostly below about 14%; further: read at 38.3 µM for the half of the compounds with a filed dose; 0% is about no effect
# Pf growth 48h: inhibits P. falciparum growth in the first generation, 48 h | P. falciparum luciferase growth in erythrocytes, 48 h | Potency, µM (series often up to 28.7 µM), for inactives: top-dose activity change, negative = inhibition, usual class: inhibitors | 5.9% of 310,000 active; active means well fitted inhibition curve with a large enough effect; inconclusive means small, poorly fitted or top-dose-only effect, or another doubt; inactive means no such curve, though single readings can be large or run the other way; further: potency means the concentration at half of the fitted maximal effect; on the % scale 0 is the no-effect control and ±100 the full control effect
#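 A one-generation exposure of luciferase-tagged malaria parasites in RPMI 1640/Albumax erythrocyte culture, 37 C and 5% CO2. Inhibition is inferred from decreased luminescence after adding detection reagent.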
# NS1 function inh: inhibitors of influenza NS1 protein function | Potency, µM (doses to about 46.1 µM), for the others: at the top dose activity, positive = more growth | 0.4% of 270,000 active; further: potency means the concentration at half of the fitted maximal effect; actives are rising curves; nearly all actives have a fitted effect of over 50% in size
#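 Growth recovery, yeast-based: influenza A NS1 expressed in S. cerevisiae causes slow growth, and suppressors are detected by OD600. The parent strain without NS1 is used as positive control.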
# * marks the source's active call; other numbers are inactive results; ? = inconclusive; . = no result given; [ ] = remark or other dose. Unless noted, the call rests on the fitted dose curve.
SMILES,Pf growth 96h,Shiga inhibitor,SARS PLpro yeast,CHX counter,Pf growth 48h,NS1 function inh
COc1ccc(-c2[nH]c(-c3ccccc3)nc2SCC(=O)NCc2ccco2)cc1OC,1µM*,-23,0%,-8,.,-2%
CCOC(=O)Cn1nc(-c2ccc(C)cc2)ccc1=O,.,28*,-3%,19*,10%,-5%
COc1cccc(NC(=O)C(=O)N/N=C/c2ccc3c(c2)OCO3)c1,10µM*,56,-3%,26*,0%,14%
CC(C)CCNC(=O)c1cc(C(=O)c2cc(Br)ccc2O)cn(CCC(C)C)c1=O,0.41µM*,-10,-6%,-2,1µM*,.
CN1C/C(=C/c2ccsc2)C(=O)/C(=C/c2ccsc2)C1,?,14,-11%,63*,2%,-11%
CC1CCCN(C(=O)C2CCN(S(=O)(=O)c3cccc4nonc34)CC2)C1 (stereo not given),5%,13,0%,-2,6%,-5%
COc1ccccc1OCC(=O)NN=C(Cc1ccccc1)Cc1ccccc1,?,33,-2%,20,?,?
Nc1ccc2ncccc2c1N,?,42*,-11%,28*,?,6%
COc1ccc(C(=O)CSc2nc3cccnc3n2C)cc1,3.7µM*,7,1%,5,10%,6%
Cc1cc(C)c(C#N)c(SCC(=O)Nc2ccccc2C(N)=O)n1,-6%,51*,-4%,23*,10%,6%
CCCOC1CCCN(C(=O)c2cc(COc3ccc(-n4cncn4)cc3)on2)C1 (stereo not given),-17%,63*,0%,38*,?,-10%
COC(=O)C1=C(c2cccc(C#N)c2)C[C@@H]2CC[C@H]1N2C(=O)NCC1CC1,9%,.,-3%,.,40%,.
CCC1Sc2ccc(S(=O)(=O)CCC(=O)N3CCc4ccccc43)cc2NC1=O (stereo not given),28%,20,3%,-3,17%,9%
Cc1ccc(/C=C/C(=O)c2c(C)nc3ccccn23)cc1,-43%,70*,-11%,39*,170%,-90%
CSc1ccc(/C=N\Nc2nncn2N)cc1,36%,76*,-7%,28*,-12%,-50%
CCCCNC(=O)CSc1nc2ccsc2c(=O)n1CCCC(=O)NCCc1ccc(S(N)(=O)=O)cc1,23%,-25,-3%,-6,-21%,.
Cc1cnc(C(=O)OCC(=O)Nc2ccccc2[N+](=O)[O-])cn1,.,.,-3%,.,.,.
N#Cc1ccc(-c2csc(NC(=O)c3cc(-c4cccs4)nc4ccccc34)n2)cc1,?,-13,-1%,-1,?,-4%
O=C1c2ccccc2C(=O)N1CSc1nnc(Nc2ccccc2)s1,28%[5.75 µM],18,1%,-4,22%,3%
CC(C)C(CCNC1CCN(C)CC1)c1ccc(Cl)cc1 (stereo not given),?,-13,-2%,-5,-4%[0.00184 µM],-1%
O=C(Nc1nccs1)c1ccc(-c2ccc(F)cc2)o1,0%,95*,-1%,41*,48%,0%
O=C(Nc1ccccc1F)OC1CN2CCC1CC2 (stereo not given),0%,-10,-1%,5,38%,-1%
CN1CCC(NCCC(c2ccc(F)cc2)c2ccc(Cl)cc2)CC1 (stereo not given),1.9µM*,-8,-1%,-6,1.7µM*,1%
Oc1csc(Cc2nc(-c3ccc4ccccc4c3)cs2)n1,160%,59*,-22%,38*,82%,-3%
O=C(O)c1cnc(-c2ccccc2)nc1Sc1ccccc1Cl,88%,-5,-3%,1,9%,5%
CC1CN(C(C)C)C(C)CC1OC(=O)c1ccccc1 (stereo not given),-3%,-15,9%,-4,-9%,10%
O=C(COC(=O)c1cncc(Br)c1)Nc1ccc2c(c1)OCO2,-20%,8,-1%,0,16%,.
CCCC(C(=O)NC1CCCC1)N(Cc1ccccc1Cl)C(=O)c1snc(C(N)=O)c1N (stereo not given),-11%,-6,-1%,-3,?,15%
